Results on 110 molecules are retold here after PubChem BioAssay AID623877 (Johns Hopkins Ion Channel Center, 2012).

Hit rate of the full screen: of about 340,000 compounds, about 1,000 (0.29%) were called active.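 The calls were made as follows: active = fluorescence-ratio B-score plate-corrected deviation score at least 3 library SD below zero, with starting fluorescence score within 5 deviations; inactive = the rest.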 This excerpt belongs to a sample that is enriched for actives.

Anoctamin-1 (Mus musculus), sequence (Q8BHY3 whole entry, looked up): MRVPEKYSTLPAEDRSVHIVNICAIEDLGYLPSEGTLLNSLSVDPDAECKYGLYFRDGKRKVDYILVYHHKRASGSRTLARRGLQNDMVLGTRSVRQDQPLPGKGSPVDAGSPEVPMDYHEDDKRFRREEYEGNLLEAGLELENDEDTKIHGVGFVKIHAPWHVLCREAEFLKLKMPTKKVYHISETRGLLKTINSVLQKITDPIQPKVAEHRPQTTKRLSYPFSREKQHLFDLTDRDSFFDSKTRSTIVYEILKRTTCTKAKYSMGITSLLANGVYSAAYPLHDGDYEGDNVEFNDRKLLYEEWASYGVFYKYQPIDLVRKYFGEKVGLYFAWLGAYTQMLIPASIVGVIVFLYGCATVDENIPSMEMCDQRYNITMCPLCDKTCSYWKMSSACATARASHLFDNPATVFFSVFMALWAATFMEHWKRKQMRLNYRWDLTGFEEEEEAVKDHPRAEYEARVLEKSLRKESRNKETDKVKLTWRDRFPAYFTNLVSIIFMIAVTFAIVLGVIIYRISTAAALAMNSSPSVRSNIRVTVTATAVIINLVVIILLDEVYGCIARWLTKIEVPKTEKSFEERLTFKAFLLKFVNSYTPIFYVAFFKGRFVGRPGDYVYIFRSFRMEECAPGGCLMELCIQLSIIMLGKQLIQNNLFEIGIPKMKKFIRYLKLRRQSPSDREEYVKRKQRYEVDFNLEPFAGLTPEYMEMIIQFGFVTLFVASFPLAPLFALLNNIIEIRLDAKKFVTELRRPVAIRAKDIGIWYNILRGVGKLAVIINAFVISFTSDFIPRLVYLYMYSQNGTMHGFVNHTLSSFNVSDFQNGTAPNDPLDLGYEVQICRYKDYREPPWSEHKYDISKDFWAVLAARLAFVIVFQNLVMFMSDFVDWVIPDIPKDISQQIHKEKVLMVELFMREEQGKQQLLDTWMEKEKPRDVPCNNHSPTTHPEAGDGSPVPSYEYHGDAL

This assay has as its target Anoctamin-1 (Mus musculus) (UniProt Q8BHY3). The experiment in a line: TMEM16A chloride channel activators or potentiators, primary screen, cell-based, HTS (AID 623877).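 As to B-score: channel opened by trigger with iodide after compound preincubation; score built on the fluorescence ratio of max minus min over baseline; more negative score means more quench and so TMEM16A activation or potentiation.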 The settings on record: HEK293 TMEM16A/YFP-H148Q/I152L, iodide quench fluorescence, at 10 µM; stronger effect = lower value.
In the case of `Cc1cc(C)c2c(c1)cc(C)c1nnc(SCC(=O)Nc3cc(C)on3)n12`, the B-score entry is “inactive”. With `CCOCCCNC(=S)N1CCC(NC(=O)C2CCCCC2)CC1`, the B-score entry is “inactive”.

Regarding `COc1cc(C)c(C)cc1S(=O)(=O)N1CCCc2ccccc21`, the B-score is -10.8 (active). As for `CCc1ccc(NC(=O)Cn2nnc(C(=O)NCc3ccc(OC)cc3)c2N)cc1`, the B-score was -25.9 (active).

In the case of `O=C(CNc1ccccc1N1CCCC1=O)Nc1cc(Cl)ccc1-n1cncn1`, the B-score entry is “inactive”. Under `O=C(C1CCC1)N1CCN(S(=O)(=O)c2ccc([N+](=O)[O-])cc2)CC1` stands “inactive”; under `COc1ccc(-c2cc(C(=O)N3CCN(c4ccc(F)cc4)CC3)no2)cc1`, “inactive”; under `C#CCOCCOCCOCCNc1nc(N2CCN(C(=O)Cn3cc(CCCCN)nn3)CC2)nc(N2CCN(C(=O)[C@H](CCCCN)n3cc(CCC(=O)O)nn3)CC2)n1`, “inactive”. Regarding `Cc1cc(-c2ccc(C)c(S(=O)(=O)Nc3ccc(S(N)(=O)=O)cc3)c2)on1`, the B-score result is “inactive”. Under `CCOC(=O)c1sc(/N=C/C2=C(O)CC(C)(C)CC2=O)c(C(=O)OCC)c1C` stands -35.4 (active); under `COc1ccc(OC)c(Nc2nc3ccccc3n3cnnc23)c1`, “inactive”. Regarding `O=C1c2ccccc2C(=O)N1CCCCCCN1C(=O)c2ccccc2C1=O`, the B-score entry is “inactive”. Under `Nn1c(SCC(=O)NC2CCCc3ccccc32)nnc1C1CC1` (stereo not given) stands “inactive”; under `CC(C)N(Cc1nnc(-c2ccc(Cl)cc2)o1)C(=O)C1=COCCO1`, “inactive”. Under `O=C(CSc1nncs1)NC1CCCc2ccccc21` (stereo not given) stands “inactive”.

Regarding `O=C(Cc1ccc(Br)cc1)NCCN1CCOCC1`, the B-score entry is “inactive”. Under `Cn1nccc1NS(=O)(=O)c1ccc(F)cc1` stands “inactive”. Under `Cc1cnc(CN(C)C(=O)CC2C(=O)NCCN2Cc2cccc(F)c2F)[nH]1` (stereo not given) stands “inactive”; under `Cc1noc(C)c1S(=O)(=O)NCCc1ccc(S(N)(=O)=O)cc1`, “inactive”. For the molecule `C=CCN(CC=C)CCOc1ccccc1[N+](=O)[O-]`, the B-score entry was “inactive”.

On to `O=C(CSc1ccccn1)N1CCN(S(=O)(=O)c2ccc(Cl)cc2)CC1`, for which the B-score entry was “inactive”. Under `O=C(c1ccc2c(c1)N(Cc1ccc(F)cc1)C(=O)c1ccccc1S2(=O)=O)N1CCN(c2ccccn2)CC1` stands -4.74 (active); under `C=CC(COCc1ccccc1)N(CC(=O)OC)S(=O)(=O)c1cc(Br)ccc1OC` (stereo not given), “inactive”; under `CC(C)CCN1CCN(C/C=C/c2ccco2)CC1CCO` (stereo not given), -7.6 (active). With `Cc1cc(=O)n2nc(N3CCCC(C(=O)NCCC4=CCCCC4)C3)sc2n1` (stereo not given), the B-score result is “inactive”.

For the molecule `CCCCCC(=O)NC(=S)NNC(=O)c1ccc([N+](=O)[O-])cc1`, the B-score entry is “inactive”.

`COc1ccc(OC)c(NC(=O)CSc2nc(N)c(-c3ccccc3)c(=O)[nH]2)c1`: the B-score result was “inactive”. In the case of `O=C(COC(=O)c1cc[n+]([O-])cc1)Nc1ccc(Cl)c(C(F)(F)F)c1`, the B-score result was “inactive”. Under `Cc1ccc(NC(=O)CSc2nc(CSc3ccc(C)cc3)cc(=O)[nH]2)cc1` stands -12.6 (active); under `CC(Sc1nnnn1C1CCCCC1)C(=O)O` (stereo not given), “inactive”; under `Cc1cc(C)n2nc(C(=O)N(C)C(c3ccccc3)c3ccccc3)nc2n1`, “inactive”. As for `C=CCOc1cccc(C2C(C(=O)c3ccc(C)o3)=C(O)C(=O)N2c2nnc(C)s2)c1` (stereo not given), the B-score entry is “inactive”. `Cc1ccc(NC(=O)Cc2nc(COC(=O)C(C)NS(=O)(=O)c3ccc(C)cc3)cs2)cc1` (stereo not given): the B-score was -5.62 (active).

Turning to `COc1cccc(N2CCN(CC(=O)Nc3ccnn3C3CCCC3)CC2)c1`, the B-score was -41.6 (active).

As for `COc1ccc(NC(=O)CSc2nc(NS(=O)(=O)c3ccc(C)cc3)cc(=O)[nH]2)cc1`, the B-score result is “inactive”. Take `Cc1cc(C)n2nc(C(=O)NC(C)(C)C)nc2n1`: the B-score is -4.58 (active). With `CC(=O)c1cc(NC(=O)c2ccccc2)c(=O)oc1/C=C/N(C)C`, the B-score is -6.65 (active).

`C=CCC1=C/C(=C\c2c(N)n3nc(CC(=O)N4CCOCC4)sc3nc2=O)C=C(OC)C1=O`: the B-score entry was “inactive”. Under `COC1=C/C(=C/c2c(N)n3nc(CC(=O)N4CCOCC4)sc3nc2=O)C=CC1=O` stands -12.3 (active); under `CC(=O)Nc1ccc(S(=O)(=O)NC(C)C(=O)OCC(=O)NC2CCCC2)cc1` (stereo not given), “inactive”; under `O=C(CN1CCN(S(=O)(=O)c2cccc(Cl)c2)CC1)N1CCCCC1`, “inactive”. `Cc1ccc(OCCCC(=O)Nc2ccc3c(c2)OCCO3)cc1`: the B-score entry is “inactive”. Under `CSc1ccc(CNCCN2CCOCC2)cc1` stands -9.5 (active); under `COc1ccc(-n2c(SCC(=O)NCc3cccs3)nnc2-c2ccoc2C)cc1`, “inactive”; under `CCOc1ccc(N(CC(=O)NC2CCCCCC2)S(=O)(=O)c2c(C)[nH]c(=O)[nH]c2=O)cc1`, “inactive”. With `Cc1cc(C)cc(NC(=O)CN2C(=O)c3ccccc3C2=O)c1`, the B-score result was “inactive”. Under `N#CCSc1nn(-c2ccc(F)cc2)c(=S)s1` stands “inactive”. Under `O=C(CCl)N(Cc1cccc([N+](=O)[O-])c1)c1cccc(Cl)c1` stands “inactive”. On to `C[C@H](NC(=O)c1nc[nH]c1C(=O)N[C@@H](C)C(=O)OC(C)(C)C)C(=O)OC(C)(C)C`, for which the B-score result was “inactive”.

As for `O=C1C(=O)N(c2ccccc2)c2ccccc21`, the B-score result is “inactive”.

Regarding `O=C(C[n+]1cc(Br)cc2ccccc21)c1ccc(F)cc1`, the B-score entry is “inactive”. As for `Cc1ccc2c(c1)-c1c(ssc1=S)C(C)(C)N2C(=O)CN1C(=O)c2ccccc2C1=O`, the B-score entry was “inactive”. As to `CCN(CC)CCOc1ccc2c(c1)C(=NNC(=O)c1ccccn1)c1cc(OCCN(CC)CC)ccc1-2`, the B-score result was “inactive”.

As for `O=C1c2cccc3cccc(c23)N1CN1CCN(c2ccccn2)CC1`, the B-score entry was “inactive”. Under `COc1ccc(NC(=O)Cn2nnc(C(=O)NCCc3ccc(OC)c(OC)c3)c2N)cc1` stands “inactive”; under `COc1ccc(CNC(=O)CN(Cc2ccc(Cl)cc2)S(C)(=O)=O)cc1`, “inactive”; under `CCOC(=O)c1ccccc1NC(=O)COC(=O)CCC(=O)N1CCOCC1`, “inactive”. Under `O=C(CC(O)(C(F)(F)F)C(F)(F)F)Nc1ccc(Cl)c(Cl)c1` stands -12.9 (active); under `CN(C)S(=O)(=O)c1ccc(C(=O)NCCN=C2NS(=O)(=O)c3ccccc32)cc1`, “inactive”. Under `O=P(c1cccs1)(c1cccs1)c1cccs1` stands “inactive”; under `CCNC(=O)N1CCCC(C(=O)c2ccc(-c3ccccc3)cc2)C1` (stereo not given), “inactive”.

For the molecule `Cc1cccc(C)c1NC(=O)C1CCCN1C(=O)OC(C)(C)C` (stereo not given), the B-score result was “inactive”. `CC1C(=O)NC(=O)C1c1ccccc1` (stereo not given): the B-score entry was “inactive”.

Consider `CCCCN1CCNC1=S`, for which the B-score result is “inactive”. On to `O=C(O)CC1(CC(=O)Nc2cccc(C(F)(F)F)c2)CCCC1`, for which the B-score result was “inactive”. Under `CC(Sc1nncn1C)C(=O)Nc1cc(C(F)(F)F)ccc1N1CCOCC1` (stereo not given) stands “inactive”; under `O=C(NNC(=S)NC(=O)c1cn(-c2ccccc2)nc1-c1ccccc1)c1ccncc1`, -5.25 (active); under `CC(C)CCN1CCN(Cc2ccc(C(F)(F)F)cc2)CC1CCO` (stereo not given), “inactive”. On to `O=[N+]([O-])c1ccc(NS(=O)(=O)c2ccccc2)c(Cl)c1`, for which the B-score result was “inactive”. In the case of `COc1ccc(C(=O)OCC(=O)NCCCc2ccccc2)cc1OC`, the B-score result was “inactive”. As to `NS(=O)(=O)c1ccc(N=Cc2ccc(Br)s2)cc1`, the B-score entry is “inactive”. Consider `O=C(CCc1nnc2ccc(NCCCN3CCCC3=O)nn12)NCc1ccccc1Cl`, for which the B-score entry was “inactive”.

With `C#CCOCCOCCOCCNc1nc(N2CCN(C(=O)CCCCCCCCCCNC(=O)[C@H]([C@@H](C)CC)n3cc(CCCCN=C(N)N)nn3)CC2)nc(N2CCN(C(=O)CCCCCCCCCCNC(=O)[C@H](CO)n3cc(CCCSC)nn3)CC2)n1`, the B-score was -27.8 (active). On to `Nn1c(SCC(=O)NC(=O)NC2CCCC2)nnc1-c1ccccc1F`, for which the B-score entry is “inactive”. Under `COc1ccc(S(=O)(=O)NC(C)C(=O)Nc2cccc([N+](=O)[O-])c2)cc1` (stereo not given) stands “inactive”. Under `Cc1nc(SCC(=O)NC2CCCC2)[nH]c(=O)c1C` stands “inactive”. Under `O=C(O)C1CCN1C1CCCCC1` (stereo not given) stands -6.61 (active). In the case of `CCCCSc1[nH]c(=O)c(C(=O)OCC)cc1C#N`, the B-score result was “inactive”. `COC(=O)C[n+]1cccc2ccccc21`: the B-score was -8.8 (active). With `COc1ccc(CNC(=O)c2nnn(CC(=O)Nc3cc(C)cc(C)c3)c2N)cc1`, the B-score entry is “inactive”. On to `COc1ccc(C(=O)OCC(=O)NCC2CCCCC2)cc1S(=O)(=O)N1CCCc2ccccc21`, for which the B-score entry was “inactive”.

For the molecule `C/C(=N\NC(=O)c1cccnc1)c1ccc(-n2ccnc2)cc1`, the B-score result was “inactive”. For the molecule `O=C(c1ccc(Cl)c(S(=O)(=O)N2CCCCC2)c1)N1CCCCCC1`, the B-score result is “inactive”. Under `COc1ccc(/C=C/CN2CCN(Cc3ccc(C)cc3)C(CCO)C2)cc1` (stereo not given) stands “inactive”; under `Cc1ccc(CSCC(=O)N(C)CC(=O)Nc2ccc(C)cc2)cc1`, “inactive”; under `Nc1c(Cl)cc(-c2csc(N3CCCC3c3nc4cc(Cl)c(Cl)cc4n3CCOCCO)n2)cc1Cl` (stereo not given), “inactive”.

For `O=C(c1ccc(OC2CCN(C/C=C/c3ccc(F)cc3)CC2)cc1)N1CCCCC1`, the B-score entry is “inactive”. Under `COc1ccc(Cl)cc1C(=O)NNC(=O)c1nc2nc(C)cc(C)n2n1` stands “inactive”. For the molecule `C#CCOCCOCCOCCNc1nc(N2CCN(C(=O)Cn3cc(CCO)nn3)CC2)nc(N2CCN(C(=O)Cn3cc(CCCN=C(N)N)nn3)CC2)n1`, the B-score result was “inactive”.

Consider `CCn1c(SCC(=O)Nc2ccc3c(c2)OCCO3)nnc1-c1ccncc1`, for which the B-score result is “inactive”.

For the molecule `Cc1cccc(Oc2c([N+](=O)[O-])c(=O)n(C)c3ccccc23)c1`, the B-score entry is “inactive”. Under `Cc1ccc(S(=O)(=O)Nc2nc(C)cc(-n3nc(C)cc3C)n2)cc1` stands “inactive”; under `Cn1c(=O)n(C)c2cc(S(=O)(=O)N3CCCc4ccccc43)ccc21`, “inactive”. `COc1ccc(N2CCN(C(=S)Nc3ccc(S(N)(=O)=O)cc3)CC2)cc1`: the B-score entry is “inactive”. In the case of `C#CCOCCOCCOCCNc1nc(N2CCN(C(=O)CCCCCCCCCCNC(=O)[C@H](CCCCN)n3cc(C)nn3)CC2)nc(N2CCN(C(=O)CCCCCCCCCCNC(=O)[C@H](CO)n3cc(CCCSC)nn3)CC2)n1`, the B-score is -13.2 (active). Under `CC(C[N+](C)(C)C)OC(N)=O` (stereo not given) stands “inactive”; under `C=CCC[C@H](Cc1ccc(F)cc1)C(=O)OC[C@H](C)NC(=O)[C@H](CC=C)CC(=O)N(CCO)Cc1ccccc1`, “inactive”; under `O=C(Oc1ccccc1)Oc1ccc2c(c1)oc(=O)c1ccccc12`, “inactive”.

For `C=CCCN(Cc1ccccc1)S(=O)(=O)c1ccccc1Br`, the B-score result is “inactive”. In the case of `CCOC(=O)C1(Cc2ccc(O)cc2)NC(c2ccccc2F)C2C(=O)N(C)C(=O)C21` (stereo not given), the B-score result is “inactive”. Under `CCCSc1ncccc1C(=O)O` stands “inactive”; under `CN(CCN1CCOCC1)Cc1nc(-c2ccc3c(c2)OCO3)no1`, -6.61 (active). Under `O=C(NCCN1CCOCC1)c1cccc(S(=O)(=O)Nc2ccc(F)cc2)c1` stands “inactive”; under `CCN1CCN(C(=O)C2CCCN(S(=O)(=O)c3ccc(OC)c(OC)c3)C2)CC1` (stereo not given), “inactive”. Under `CCCOC(=O)CC1C(=O)NCCN1Cc1ccc(F)cc1` (stereo not given) stands “inactive”.

As to `C/C=C/C(=O)OCc1csc(CC(=O)Nc2ccccc2C)n1`, the B-score entry is “inactive”. Regarding `Cc1cc(=O)n2nc(N3CCCC3C(=O)NCCCN3CC(C)CC(C)C3)sc2n1` (stereo not given), the B-score is -18.1 (active). Under `COc1ccc(NC(=O)C2C3C=CC(C3)C2C(=O)NCc2ccccn2)c(OC)c1` (stereo not given) stands “inactive”. In the case of `CC(=O)OCC1(O)CC23CCC4c5ccoc5CCC4(C)C2CCC1C3` (stereo not given), the B-score was -17.2 (active).

Consider `CC(=O)OCC(COC(C)=O)OC(C)=O`, for which the B-score entry is “inactive”.
